The values below come from paper PMC8384837, “Expanding the binding specificity for RNA recognition by a PUF domain”.

Common to all, as to test: yeast three-hybrid, YBZ-1, SC-Leu-His + 0.5 mM 3-AT, 4 days
Common to all, as to conditions: tags: N-Gal4 AD-HA kept; label: inside an RPR1-promoter hybrid RNA with tandem MS2 sites; ssRNA

The target in one assay is PUM1 PUF domain R7-EPA (Homo sapiens, UniProt Q14671 828-1176, S1079E;N1080P;E1083A). The method, boiled down: (§1)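 Each repeat of the Pumilio-1 PUF domain was randomized at its three base-contacting residues, and these libraries were co-expressed from a centromeric plasmid with matching RNA elements in strain YBZ-1. After four days on SC-Leu (input) or SC-Leu-His + 0.5 mM 3-AT (selection), the repeat regions were PCR-amplified and Illumina-sequenced. The interaction score compares variant frequency between input and selection as a log change, computed in log2 with a pseudocount of 1 for absent variants.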

The next assay concerns the target PUM1 PUF domain R5-DYF (Homo sapiens, UniProt Q14671 828-1176, C1007D;R1008Y;Q1011F). The method, boiled down:
as §1

A further assay addresses PUM1 PUF domain R5-RPM (Homo sapiens, UniProt Q14671 828-1176, C1007R;R1008P;Q1011M). In a few lines:
as §1

The next assay concerns the target PUM1 PUF domain R5-LWS (Homo sapiens, UniProt Q14671 828-1176, C1007L;R1008W;Q1011S). In a few lines: as §1
The target of a further assay is PUM1 PUF domain R1-KRR (Homo sapiens, UniProt Q14671 828-1176, S863K;Q867R). In a few lines: as §1
The next assay deals with PUM1 PUF domain R1-KLV (Homo sapiens, UniProt Q14671 828-1176, S863K;R864L;Q867V). The method, boiled down: as §1
A further assay has as its target PUM1 PUF domain R1-LWK (Homo sapiens, UniProt Q14671 828-1176, S863L;R864W;Q867K). In a few lines:
as §1

The next assay addresses T1, PUM1 PUF domain R6-GLR (Homo sapiens, UniProt Q14671 828-1176, N1043G;Y1044L;Q1047R).
T1 sequence: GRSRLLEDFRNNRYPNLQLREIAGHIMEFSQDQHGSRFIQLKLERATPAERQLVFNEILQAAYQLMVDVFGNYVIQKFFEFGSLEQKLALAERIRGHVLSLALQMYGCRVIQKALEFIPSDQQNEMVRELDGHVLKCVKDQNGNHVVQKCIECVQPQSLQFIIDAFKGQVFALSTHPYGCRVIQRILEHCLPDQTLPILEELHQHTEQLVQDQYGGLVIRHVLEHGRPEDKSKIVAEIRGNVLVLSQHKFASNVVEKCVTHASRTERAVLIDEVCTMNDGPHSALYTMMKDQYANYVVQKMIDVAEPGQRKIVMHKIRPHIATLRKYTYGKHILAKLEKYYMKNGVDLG
In a few lines:
as §1

The target in the next assay is PUM1 PUF domain R3-RGG (Homo sapiens, UniProt Q14671 828-1176, C935R;R936G;Q939G). The method, boiled down: as §1
For another assay, the target named is PUM1 PUF domain R3-SCK (Homo sapiens, UniProt Q14671 828-1176, C935S;R936C;Q939K). In a few lines: as §1
In a further assay the target is PUM1 PUF domain R3-RAR (Homo sapiens, UniProt Q14671 828-1176, C935R;R936A;Q939R). In a few lines:
as §1

A further assay has as its target PUM1 PUF domain R4-DFS (Homo sapiens, UniProt Q14671 828-1176, N971D;H972F;Q975S). The method, boiled down: as §1
Another assay deals with PUM1 PUF domain R4-FNA (Homo sapiens, UniProt Q14671 828-1176, N971F;H972N;Q975A). The method, boiled down:
as §1

Chain of PUM1 PUF domain R5-LWS (Q14671 828-1176 C1007L/R1008W/Q1011S): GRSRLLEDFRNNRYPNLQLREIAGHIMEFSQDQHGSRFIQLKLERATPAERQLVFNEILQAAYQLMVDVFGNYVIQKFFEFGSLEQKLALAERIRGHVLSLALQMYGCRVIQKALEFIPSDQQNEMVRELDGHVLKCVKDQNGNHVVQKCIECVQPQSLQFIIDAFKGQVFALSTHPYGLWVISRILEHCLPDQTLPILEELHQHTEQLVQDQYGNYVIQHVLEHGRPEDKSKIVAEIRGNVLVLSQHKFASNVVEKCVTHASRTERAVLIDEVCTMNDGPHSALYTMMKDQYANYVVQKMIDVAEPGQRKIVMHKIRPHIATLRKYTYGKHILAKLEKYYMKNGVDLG

With “GGCUAGAACUAGUGGAUCCCCCGGCGCCCGGCGGCUCGAGCCCGGGUAAGUCUAAAUAGUCUGCAUGCCGCCGGGCGCCAUGCCUGCAGGUCGACUCUAGAAAACAUG”, the binding signal with PUM1 PUF domain R7-EPA is 4.81 log2 enrichment (interaction score).

For “GGCUAGAACUAGUGGAUCCCCCGGCGCCCGGCGGCUCGAGCCCGGGUAAGUGUUAAUAGUCUGCAUGCCGCCGGGCGCCAUGCCUGCAGGUCGACUCUAGAAAACAUG”, the values for the binding signal with PUM1 PUF domain R5-DYF, with PUM1 PUF domain R5-RPM and with PUM1 PUF domain R5-LWS were 4.44 log2 enrichment (interaction score), 2.25 log2 enrichment (interaction score) and 2.93 log2 enrichment (interaction score), respectively.

On to “GGCUAGAACUAGUGGAUCCCCCGGCGCCCGGCGGCUCGAGCCCGGGUAAGUGUAAAUCGUCUGCAUGCCGCCGGGCGCCAUGCCUGCAGGUCGACUCUAGAAAACAUG”, for which the results for the binding signal in the assay with PUM1 PUF domain R1-KRR, in the assay with PUM1 PUF domain R1-KLV and with PUM1 PUF domain R1-LWK were 5.65 log2 enrichment (interaction score), 3.95 log2 enrichment (interaction score) and 4.58 log2 enrichment (interaction score), respectively.

On to “GGCUAGAACUAGUGGAUCCCCCGGCGCCCGGCGGCUCGAGCCCGGGUAAGUGCAAAUAGUCUGCAUGCCGCCGGGCGCCAUGCCUGCAGGUCGACUCUAGAAAACAUG”, for which the binding signal with PUM1 PUF domain R6-GLR is 3.46 log2 enrichment (interaction score).

As to “GGCUAGAACUAGUGGAUCCCCCGGCGCCCGGCGGCUCGAGCCCGGGUAAGUGUAAUUAGUCUGCAUGCCGCCGGGCGCCAUGCCUGCAGGUCGACUCUAGAAAACAUG”, the binding signal was 2.13 log2 enrichment (interaction score) with PUM1 PUF domain R3-RGG, 3.52 log2 enrichment (interaction score) in the assay with PUM1 PUF domain R3-SCK and 3.75 log2 enrichment (interaction score) in the assay with PUM1 PUF domain R3-RAR.

On to “GGCUAGAACUAGUGGAUCCCCCGGCGCCCGGCGGCUCGAGCCCGGGUAAGUGUAUAUAGUCUGCAUGCCGCCGGGCGCCAUGCCUGCAGGUCGACUCUAGAAAACAUG”, for which the binding signal in the assay with PUM1 PUF domain R4-DFS was 6.8 log2 enrichment (interaction score); with PUM1 PUF domain R4-FNA, 2.23 log2 enrichment (interaction score).

With “GGCUAGAACUAGUGGAUCCCCCGGCGCCCGGCGGCUCGAGCCCGGGUAAGUGUAAAUUGUCUGCAUGCCGCCGGGCGCCAUGCCUGCAGGUCGACUCUAGAAAACAUG”, the binding signal with PUM1 PUF domain R1-KRR is 5.9 log2 enrichment (interaction score); with PUM1 PUF domain R1-KLV it was 4.79 log2 enrichment (interaction score).
